Test results reported in PubChem BioAssay (Tox21).
Values joined by “and” are separate entries in the source; they are usually repeats but may differ in a detail not shown here. Equal values may be shown once. Inconclusive results are not listed. The source holds several records for some structures; these can differ, active in one and inactive in another. Active and inactive are the calls of the source. Unless noted, calls come from the whole dose curve; as a rule, active = well fitted curve in the direction sought with a large enough effect in the repeat runs; inconclusive = weak or mixed curves; inactive = no such curve, though single readings can be large; an effect the other way counts as inactive or inconclusive.

Key:
[1] = qHTS assay to identify small molecule agonists of the RXR signaling pathway - cell viability counter screen (AID 1159529);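 note: HEK 293T cells carrying an RXR-alpha UAS beta-lactamase reporter; series mostly up to about 77 µM; nearly all actives have a fitted effect of over 50% in size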
Method in brief: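 Counter screen: CellTiter-Glo luminescence. Cells: RXR-alpha-UAS-bla HEK 293T. Medium: 2% charcoal-stripped FBS. Treatment: 16 h, 37 C. Reagent incubation: 30 min, RT.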

[2] = qHTS assay to identify small molecule antagonists of the retinoid acid receptor (RAR) signaling pathway - cell viability counter screen (AID 1159551); note: nearly all actives have a fitted effect of over 35% in size
Method in brief: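 Cytotoxicity counter screen in C3RL4 cells: 6 h compound exposure with 1 uM retinol (final), viability from cellular ATP by luminescence.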

[3] = qHTS assay to identify small molecule antagonists of the retinoic acid receptor (RAR) signaling pathway (AID 1159552; note: nearly all actives have a fitted effect of over 50% in size)
Method in brief: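 Antagonism of retinol-induced RARE reporter activity was measured in C3RL4 cells. Exposure to compounds and 1 uM final retinol lasted 6 hr at 37 C, with luminescence as endpoint.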

[4] = qHTS assay to identify small molecule agonists of the retinoic acid receptor (RAR) signaling pathway (AID 1159553); note: potency is the fitted concentration of half-maximal effect
Method in brief: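 Agonist activity was scored in C3RL4 cells bearing a retinoic acid response element luciferase construct. Cells were treated with compounds for 6 hr at 37 C, and luciferase signal was measured as luminescence.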

[5] = qHTS assay to identify small molecule antagonists of the estrogen related receptor (ERR) signaling pathway - cell viability counter screen (AID 1224818);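 note: series mostly up to about 46 µM; viability measured after 17.5 h of compound exposure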
Method in brief: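 Cells carrying the ERR pathway reporter were seeded and incubated for 6 hours before compound addition. After a 17.5-hour exposure at 37 C, live-cell protease activity was measured by CellTiter-Fluor fluorescence following 30 minutes of incubation.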

[6] = qHTS assay to identify small molecule antagonists of the estrogen related receptor signaling pathway with the pleiotropic PPARgamma coactivator (PGC) cell viability counter screen (AID 1224822;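 note: series mostly up to about 46 µM; viability read after 17.5 h compound exposure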)
Method in brief: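 Seed PGC/ERR cells (2,000/well); incubate 6 h at 37 C/5% CO2; pin-transfer compounds in DMSO; incubate 17.5 h at 37 C; add CellTiter-Fluor; after 30 min read fluorescence.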

[7] = qHTS assay to identify small molecule antagonists of the estrogen related receptor (ERR) signaling pathway from Tox21 library - cell viability counter screen (AID 1224834); note: nearly all actives have a fitted effect of over 30% in size
Method in brief: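 Cytotoxicity of test substances is gauged in the same ERR cells used for the antagonist screen, after 17.5 h of compound treatment at 37 C, by CellTiter-Fluor fluorescence measured after 30 min.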

[8] = target: Luciferin 4-monooxygenase (Photinus pyralis) (UniProt P08659); assay: qHTS assay to identify small molecule inhibitors of firefly luciferase (AID 1224835); note: nearly all actives have a fitted effect of over 25% in size; note: potency is the fitted concentration of half-maximal effect
Sequence of Luciferin 4-monooxygenase (Photinus pyralis) (P08659 whole entry, looked up): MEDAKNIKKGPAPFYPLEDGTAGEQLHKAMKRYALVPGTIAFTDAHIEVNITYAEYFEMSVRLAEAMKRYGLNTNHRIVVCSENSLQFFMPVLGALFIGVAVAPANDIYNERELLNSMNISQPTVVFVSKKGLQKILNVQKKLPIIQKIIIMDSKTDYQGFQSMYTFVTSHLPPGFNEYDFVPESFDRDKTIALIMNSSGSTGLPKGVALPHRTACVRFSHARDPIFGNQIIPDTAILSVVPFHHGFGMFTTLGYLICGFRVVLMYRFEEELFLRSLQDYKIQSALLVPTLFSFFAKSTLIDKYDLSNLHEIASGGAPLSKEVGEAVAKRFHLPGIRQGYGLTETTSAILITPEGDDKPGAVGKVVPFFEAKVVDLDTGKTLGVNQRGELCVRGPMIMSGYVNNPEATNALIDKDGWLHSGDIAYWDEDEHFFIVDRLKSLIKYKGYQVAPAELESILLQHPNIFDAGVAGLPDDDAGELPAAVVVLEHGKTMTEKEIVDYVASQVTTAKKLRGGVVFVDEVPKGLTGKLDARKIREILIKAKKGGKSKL
Method in brief: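 Quantitative HTS format; KM concentrations of both substrates. Purified P. pyralis FLuc activity quantified from luminescence images.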

[9] = qHTS assay to identify small molecule antagonists of the constitutive androstane receptor (CAR) signaling pathway - cell viability counter screen (AID 1224837); note: series mostly up to about 92 µM; nearly all actives have a fitted effect of over 45% in size
Method in brief: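 Multiplexed cytotoxicity read-out for the CAR antagonist screen: double-stable HepG2-CYP2B6-hCAR cells co-treated with 50 nM CITCO (final) and compound over 15 concentrations, incubated 23 hr, then assessed by CellTiter-Fluor fluorescence.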

[10] = qHTS assay to identify small molecule antagonists of the estrogen related receptor signaling pathway with the pleiotropic PPARgamma coactivator (PGC) from Tox21 10K library - cell viability counter screen (AID 1224840; active = well fitted cell-killing curve with a large enough effect in the repeat runs, not every such curve was filed as active; note: nearly all actives have a fitted effect of over 40% in size)
Method in brief: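 Step one, plate 2,000 PGC/ERR cells per well; step two, incubate 6 h at 37 C/5% CO2; step three, pin-transfer compounds; step four, incubate 17.5 h; step five, add CellTiter-Fluor and read fluorescence after 30 min.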

[11] = qHTS assay to identify small molecule antagonists of the estrogen related receptor (ERR) signaling pathway (AID 1224819;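 note: luminescence from an ERR-driven luciferase reporter measured with One-Glo reagent; series mostly up to about 46 µM; nearly all actives have a fitted effect of over 50% in size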)
Method in brief: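 Compounds dissolved in DMSO were pin-transferred onto ERR cells that had been plated 6 h earlier, and cells were then incubated 18 h at 37 C; signal was luciferase luminescence via One-Glo.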

[12] = system: estrogen-related receptor alpha (ERRalpha) with PGC-1alpha coactivator, human; assay: qHTS assay to identify small molecule antagonists of the estrogen related receptor signaling pathway with the pleiotropic PPARgamma coactivator (PGC) (AID 1224821; calls by dose curve;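 note: series mostly up to about 46 µM; lower luminescence signal means antagonism of PGC/ERR signalling; nearly all actives have a fitted effect of over 50% in size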)
Method in brief: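 Luminescent read-out (One-Glo, 30 min at room temperature) following 18 h treatment of PGC/ERR cells at 37 C with compounds delivered in DMSO. Cells had settled 6 h at 37 C/5% CO2 before dosing.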

[13] = qHTS assay to identify small molecule agonists of the estrogen related receptor signaling pathway with the pleiotropic PPARgamma coactivator (PGC) (AID 1224823)
Method in brief: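 Steps: plate PGC/ERR cells at 2,000 cells/well; incubate 6 h, 37 C/5% CO2; pin-transfer compounds (DMSO); incubate 18 h, 37 C; add One-Glo; 30 min RT; read luminescence.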

[14] = qHTS assay to identify small molecule agonists of the constitutive androstane receptor (CAR) signaling pathway - cell viability counter screen (AID 1224836); note: series mostly up to about 92 µM; nearly all actives have a fitted effect of over 45% in size
Method in brief: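 Double-stable HepG2 hepatoma cells (hCAR plus CYP2B6-2.2kb) are treated for 23 h at 37 C with test compounds in 15-point concentration series. PK11195 at 0.75 uM final is co-added. Cell viability is quantified by CellTiter-Fluor.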

[15] = target: Nuclear receptor subfamily 1 group I member 3 (Homo sapiens) (UniProt Q14994); assay: qHTS assay to identify small molecule antagonists of the constitutive androstane receptor (CAR) signaling pathway (AID 1224838); note: nearly all actives have a fitted effect of over 40% in size
Sequence of Nuclear receptor subfamily 1 group I member 3 (Homo sapiens) (Q14994 whole entry, looked up): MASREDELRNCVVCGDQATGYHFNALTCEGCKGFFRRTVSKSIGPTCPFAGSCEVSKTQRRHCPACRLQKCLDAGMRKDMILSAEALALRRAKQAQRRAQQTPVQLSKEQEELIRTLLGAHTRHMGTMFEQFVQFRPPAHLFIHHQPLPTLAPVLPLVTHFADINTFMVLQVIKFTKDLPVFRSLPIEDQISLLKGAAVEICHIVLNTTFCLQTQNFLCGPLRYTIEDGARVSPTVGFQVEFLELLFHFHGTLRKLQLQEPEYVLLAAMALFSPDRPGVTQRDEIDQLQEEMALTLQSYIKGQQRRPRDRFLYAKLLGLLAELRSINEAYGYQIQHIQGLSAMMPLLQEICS
Method in brief: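 Compounds were titrated across 15 concentrations onto HepG2 cells double-stably expressing hCAR and a CYP2B6-2.2kb reporter, together with 50 nM CITCO (final). After 24 h at 37 C, luciferase activity was measured by luminescence.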

[16] = target: Nuclear receptor subfamily 1 group I member 3 (Homo sapiens) (UniProt Q14994); assay: qHTS assay to identify small molecule agonists of the constitutive androstane receptor (CAR) signaling pathway (AID 1224839);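 note: HepG2 cells stably carrying human CAR and a CYP2B6 luciferase reporter; series mostly up to about 92 µM; nearly all actives have a fitted effect of over 15% in size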
Method in brief: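 Readout: firefly luciferase luminescence via ONE-Glo. System: HepG2 double-stable for hCAR and CYP2B6-2.2kb. Conditions: 15-point compound titration, PK11195 at 0.75 uM final, 24 h incubation.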

[17] = qHTS assay to identify small molecule antagonists of the estrogen related receptor signaling pathway with the pleiotropic PPARgamma coactivator (PGC) from Tox21 10K library (AID 1224841; call rule not given here; note: potency is the fitted concentration of half-maximal effect)
Method in brief: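 Antagonism in this quantitative HTS is taken from loss of luciferase signal in PGC/ERR cells. Cells (2,000/well) are treated with compounds in DMSO after a 6 h settling period and read by One-Glo luminescence after 18 h.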

[18] = qHTS assay to identify small molecule agonists of the estrogen related receptor signaling pathway with the pleiotropic PPARgamma coactivator (PGC) from Tox21 10K library (AID 1224842); note: nearly all actives have a fitted effect of over 15% in size
Method in brief: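 PGC/ERR reporter cells (NTP line) were seeded 2,000 per well, rested 6 h at 37 C/5% CO2, then pin-dosed with compounds in DMSO for 18 h at 37 C; luciferase read by One-Glo luminescence after 30 min at room temperature.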

[19] = target: Thyrotropin receptor (Homo sapiens) (UniProt P16473); assay: qHTS assay to identify small molecule agonists of the thyroid stimulating hormone receptor (TSHR) signaling pathway (AID 1224843; calls by dose curve; note: nearly all actives have a fitted effect of over 45% in size; note: potency is the fitted concentration of half-maximal effect)
Sequence of Thyrotropin receptor (Homo sapiens) (P16473 whole entry, looked up): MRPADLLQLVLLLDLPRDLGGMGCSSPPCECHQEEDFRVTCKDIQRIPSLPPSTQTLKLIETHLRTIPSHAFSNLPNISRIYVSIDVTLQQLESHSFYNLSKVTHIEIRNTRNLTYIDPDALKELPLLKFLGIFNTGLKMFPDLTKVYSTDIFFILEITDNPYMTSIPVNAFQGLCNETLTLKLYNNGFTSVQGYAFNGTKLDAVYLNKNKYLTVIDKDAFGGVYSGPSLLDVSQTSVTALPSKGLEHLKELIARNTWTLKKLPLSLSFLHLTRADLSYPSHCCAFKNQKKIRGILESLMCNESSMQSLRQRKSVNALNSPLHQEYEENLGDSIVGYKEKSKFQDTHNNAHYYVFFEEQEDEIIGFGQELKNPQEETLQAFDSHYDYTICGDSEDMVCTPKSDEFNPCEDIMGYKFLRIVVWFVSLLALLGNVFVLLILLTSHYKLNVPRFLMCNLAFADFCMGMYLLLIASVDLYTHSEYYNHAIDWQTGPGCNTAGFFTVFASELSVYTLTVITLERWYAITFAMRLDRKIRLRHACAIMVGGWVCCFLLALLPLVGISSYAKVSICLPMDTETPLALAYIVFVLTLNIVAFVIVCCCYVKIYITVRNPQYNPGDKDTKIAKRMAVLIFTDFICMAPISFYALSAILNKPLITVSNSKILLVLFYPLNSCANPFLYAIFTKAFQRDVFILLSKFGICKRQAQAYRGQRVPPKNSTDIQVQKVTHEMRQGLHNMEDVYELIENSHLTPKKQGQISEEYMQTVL
Method in brief: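 Cell line HEK293 with TSHR; density 800/well. Exposure 30 min RT. Readout HTRF cAMP (cAMP-d2/anti-cAMP-cryptate), 1 h RT before reading.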

[20] = qHTS assay to identify small molecule agonists of the estrogen related receptor (ERR) signaling pathway (AID 1224820)
Method in brief: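 Cells: ERR line from NTP, 2,000/well. Pre-incubation 6 h, 37 C/5% CO2. Compound (DMSO) pin transfer, 18 h 37 C. One-Glo, 30 min RT, luminescence.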

Measured: Potency

CC1COc2c(N3CCN(C)CC3)c(F)cc3c(=O)c(C(=O)O)cn1c23 (centres undefined)
inactive: [1] | [2] | [3] | [4] | [5] | [6] | [7] | [8] | [9] | [10]

C1COC(NC(C2CC2)C2CC2)=N1
not listed: [20]
inactive: all other assays above

NC(N)=NC(=O)Cc1c(Cl)cccc1Cl
inactive: all assays above

CC(C)(C)NCC(O)c1cc(O)cc(O)c1 (centres undefined)
active: [19] 0.596 µM
not listed: [11] | [12] | [13] | [15] | [16] | [17] | [18] | [20]
inactive: all other assays above

c1cc(C(c2ccc(OCC3CO3)cc2)C(c2ccc(OCC3CO3)cc2)c2ccc(OCC3CO3)cc2)ccc1OCC1CO1 (centres undefined)
inactive: [1] | [2] | [3] | [7] | [14] | [9] | [15] | [10] | [18]
79.8 µM (active) and inactive: [17]
active: [4] 8.96 µM and 27.3 µM | [8] 16.5 µM

CC(=O)OCCOCCOCCOC(C)=O
inactive: [1] | [2] | [3] | [4] | [7] | [8] | [14] | [9] | [15] | [16] | [10]

CCCCC/C=C/CC1CC(=O)OC1=O (centres undefined)
not listed: [5] | [6] | [11] | [12] | [13] | [16] | [19] | [20]
inactive: all other assays above

Cc1cccc2n[nH]nc12
not listed: [5] | [6] | [11] | [12] | [13] | [20]
inactive: all other assays above

O=C(OCc1ccccc1)c1ccc(O)cc1
active: [4] 6.86 µM and 11.9 µM | [8] 31.7 µM and 15.5 µM
inactive: [1] | [2] | [3] | [7] | [14] | [9] | [15] | [16] | [10] | [19]

Cc1cccc(O)c1C
not listed: [5] | [6] | [11] | [12] | [13] | [19] | [20]
inactive: all other assays above

Cc1scc2c1N(C(=O)CN1CCN(C)CC1)c1ccccc1NC2=O
not listed: [11] | [12] | [13] | [15] | [17] | [18] | [20]
inactive: all other assays above

O=C1CC2(CCCC2)CC(=O)N1CCCCN1CCN(c2ncccn2)CC1
19.3 µM (active) and inactive: [17]
inactive: all other assays above

CCCC(=O)c1ccccc1
not listed: [5] | [6] | [11] | [12] | [13] | [20]
inactive: all other assays above

c1ccc2c(c1)CCCC2C1=NCCN1 (centres undefined)
inactive: [1] | [2] | [3] | [4] | [5] | [6] | [7] | [8] | [14] | [9] | [10]

COC(=O)c1cccc(C(=O)OC)c1
inactive: [1] | [2] | [3] | [4] | [7] | [8] | [14] | [9] | [15] | [16] | [10]
